In PubChem BioAssay AID1159580 (chemical genetic matrix, 2015):
Where “and” joins values, the source holds several entries; their conditions need not be identical. Equal values may be shown once. Hit rate of the full screen: of about 5,500 compounds, about 2,000 (36%) were called active. Roughly 18% stayed inconclusive and do not appear here. Rule as the data show it: active = normalized growth mostly below about 0.91 (no sharp cut-off); inconclusive = no clear call, values can overlap the other calls; inactive = mostly above about 0.92. The list shows a part of the results.

Assay: chemical genetic growth profiling, strain panel (AID 1159580);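 also: tested at 20 µM; growth read once vehicle control cultures reached saturation at 30 °C; 1 = growth at the plate median or of vehicle wells; lower values mean less growth of the strain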
Settings: S. cerevisiae deletion strains, growth OD

Measured: normalized growth

COc1ccc(C2Sc3ccccc3N(CCN(C)C)C(=O)C2OC(C)=O)cc1 (stereo not given)
inactive: locus YAL013W, strain DEP1, stronger effect = lower value 1 | locus YAL021C, strain ccr4, stronger effect = lower value 0.985 | locus YAL026C, strain drs2, stronger effect = lower value 0.969 | locus YAL030W, strain snc1, stronger effect = lower value 0.986 | locus YBL061C, strain skt5, stronger effect = lower value 0.987 | locus YBR009C, strain hhf1, stronger effect = lower value 1.01 | locus YBR021W, strain FUR4, stronger effect = lower value 1.04 | locus YBR023C, strain chs3, stronger effect = lower value 0.988 | locus YBR171W, strain sec66, stronger effect = lower value 0.966 | locus YBR229C, strain ROT2, stronger effect = lower value 1.01 | locus YBR231C, strain swc5, stronger effect = lower value 0.919 | locus YBR279W, strain paf1, stronger effect = lower value 0.977 | locus YCL011C, strain gbp2, stronger effect = lower value 0.971 | locus YCL016C, strain dcc1, stronger effect = lower value 0.999 | locus YCL029C, strain bik1, stronger effect = lower value 1.03 | locus YCL069W, strain vba3, stronger effect = lower value 0.975 | locus YCR088W, strain abp1, stronger effect = lower value 0.979 | locus YDL005C, strain med2, stronger effect = lower value 0.953 | locus YDL035C, strain GPR1, stronger effect = lower value 1.02 | locus YDL040C, strain nat1, stronger effect = lower value 0.975 | locus YDL074C, strain BRE1, stronger effect = lower value 1.04 | locus YDL101C, strain DUN1, stronger effect = lower value 1.01 | locus YDL134C, strain PPH21, stronger effect = lower value 1.01 | locus YDL185W, strain tfp1, stronger effect = lower value 1.04 | locus YDL192W, strain arf1, stronger effect = lower value 1.04 | locus YDR001C, strain nth1, stronger effect = lower value 0.949 | locus YDR069C, strain doa4, stronger effect = lower value 0.963 | locus YDR101C, strain arx1, stronger effect = lower value 1.03 | locus YDR137W, strain rgp1, stronger effect = lower value 1.01 | locus YDR150W, strain NUM1, stronger effect = lower value 1.01 | locus YDR159W, strain sac3, stronger effect = lower value 0.981 | locus YDR162C, strain NBP2, stronger effect = lower value 1.01 | locus YDR195W, strain ref2 0.923 | locus YDR297W, strain sur2, stronger effect = lower value 0.989 | locus YDR318W, strain mcm21, stronger effect = lower value 1.03 | locus YDR334W, strain swr1, stronger effect = lower value 0.917 | locus YDR335W, strain msn5, stronger effect = lower value 0.943 | locus YDR388W, stronger effect = lower value 1.03 | locus YDR392W, strain spt3, stronger effect = lower value 1.02 | locus YDR502C, strain sam2, stronger effect = lower value 1.03 | locus YEL003W, strain gim4, stronger effect = lower value 0.978 | locus YEL037C, strain rad23, stronger effect = lower value 0.97 | locus YEL061C, strain CIN8 (second series), stronger effect = lower value 0.943 | locus YEL061C, strain CIN8, stronger effect = lower value 1.01 | locus YER015W, strain faa2, stronger effect = lower value 0.962 | locus YER016W, strain bim1, stronger effect = lower value 0.993 | locus YER110C, stronger effect = lower value 1.05 | locus YER111C, strain swi4, stronger effect = lower value 0.953 | locus YER155C, strain BEM2 (second series), stronger effect = lower value 0.986 | locus YER155C, strain BEM2, stronger effect = lower value 1.01 | locus YER167W, strain BCK2, stronger effect = lower value 1.03 | locus YFR010W, strain ubp6, stronger effect = lower value 0.938 | locus YGL078C, strain dbp3, stronger effect = lower value 1.03 | locus YGL086W, strain mad1, stronger effect = lower value 1.02 | locus YGL167C, strain pmr1, stronger effect = lower value 1.01 | locus YGL173C, strain kem1, stronger effect = lower value 1.01 | locus YGL227W, strain vid30, stronger effect = lower value 0.984 | locus YGL240W, strain doc1, stronger effect = lower value 0.983 | locus YGL248W, strain PDE1, stronger effect = lower value 1.01 | locus YGL253W, strain hxk2, stronger effect = lower value 0.959 | locus YGR078C, strain PAC10, stronger effect = lower value 1.01 | locus YGR135W, strain pre9, stronger effect = lower value 1.02 | locus YGR229C, strain SMI1, stronger effect = lower value 1.05 | locus YGR252W, strain gcn5, stronger effect = lower value 1.06 | locus YHR013C, strain ard1, stronger effect = lower value 0.979 | locus YHR027C, strain rpn1, stronger effect = lower value 0.977 | locus YHR030C, strain SLT2, stronger effect = lower value 1.01 and 1.04 | locus YHR079C, strain IRE1 (second series), stronger effect = lower value 1.03 | locus YHR079C, strain IRE1, stronger effect = lower value 1.01 | locus YHR094C, strain hxt1, stronger effect = lower value 1.03 | locus YHR129C, strain ARP1, stronger effect = lower value 1.01 | locus YHR142W, strain chs7, stronger effect = lower value 0.972 | locus YHR200W, strain rpn10, stronger effect = lower value 1.04 | locus YIL066C, strain RNR3, stronger effect = lower value 1.01 | locus YIL073C, strain SPO22, stronger effect = lower value 1.12 | locus YIL125W, strain kgd1, stronger effect = lower value 1.03 | locus YIR030C, strain dcg1, stronger effect = lower value 1.04 | locus YJL092W, strain hpr5, stronger effect = lower value 0.99 | locus YJL095W, strain BCK1 (second series), stronger effect = lower value 0.973 | locus YJL095W, strain BCK1, stronger effect = lower value 1.03 and 1.01 | locus YJL115W, strain asf1, stronger effect = lower value 0.949 | locus YJL129C, strain trk1, stronger effect = lower value 0.925 | locus YJL134W, strain LCB3, stronger effect = lower value 1 | locus YJL154C, strain vps35, stronger effect = lower value 0.982 | locus YJL164C, strain tpk1, stronger effect = lower value 0.996 | locus YJL166W, strain qcr8, stronger effect = lower value 0.986 | locus YJL168C, strain set2, stronger effect = lower value 1.04 | locus YJL187C, strain SWE1 (second series), stronger effect = lower value 1.01 | locus YJR066W, strain TOR1, stronger effect = lower value 0.942 | locus YJR075W, strain HOC1, stronger effect = lower value 1.02
